From PubChem BioAssay
Activity calls are given as the source filed them. No rule for the calls is given here.

Target: Pantothenate synthetase (Mycobacterium tuberculosis (strain ATCC 25618 / H37Rv)) (UniProt P9WIL5)
Experiment: Recombinant Mtb pantothenate synthetase (PanC) inhibitors, coupled enzyme, confirmatory (AID 375);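 also: 0% = full reaction with vehicle and 100% = no enzyme background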
Details: coupled enzyme assay; at 10 µM, stronger effect = higher value

Pantothenate synthetase (Mycobacterium tuberculosis (strain ATCC 25618 / H37Rv)), sequence (P9WIL5 whole entry, looked up): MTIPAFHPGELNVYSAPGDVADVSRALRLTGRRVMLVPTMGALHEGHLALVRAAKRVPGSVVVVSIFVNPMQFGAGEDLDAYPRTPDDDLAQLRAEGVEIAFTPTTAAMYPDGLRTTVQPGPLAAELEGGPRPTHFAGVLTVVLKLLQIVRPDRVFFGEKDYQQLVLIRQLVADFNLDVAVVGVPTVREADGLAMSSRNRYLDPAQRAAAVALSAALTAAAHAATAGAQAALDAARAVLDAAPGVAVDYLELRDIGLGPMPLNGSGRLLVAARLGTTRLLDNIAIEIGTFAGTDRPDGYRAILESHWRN

Compound | inhibition
Cc1ccc(S(=O)(=O)N(CCO)c2cc3c(s2)CCCC3)cc1 | 0% (inactive)
COc1ccc(-c2cc(C(F)(F)F)nc(N3CCN(c4ccc(F)cc4)CC3)n2)cc1OC | 0% (inactive)
Cc1cccn2c(=O)c3cc(C(=O)NC4CCCC4)c(=N)n(C4CCCC4)c3nc12 | 0% (inactive)
O=C(NCc1ccccn1)c1cc(-n2cnnc2)ccc1Cl | 0% (inactive)
N#CC1=C(N)Oc2c(ccc3cccnc23)C1c1cccnc1 (stereo not given) | 0% (inactive)
Cc1c(NC2=NC3(CCCCC3)Cc3ccccc32)c(=O)n(-c2ccccc2)n1C | 2% (inactive)
Cc1ccc(O)c(-c2cc(C(=O)Nc3ccc(S(=O)(=O)N4CC(C)OC(C)C4)cc3)[nH]n2)c1 (stereo not given) | 5% (inactive)
O=C(NC1=NCCS1)NC12CC3CC(CC(C3)C1)C2 | 2% (inactive)
O=C1OC(N2CCN(c3ccccn3)CC2)c2ccccc21 (stereo not given) | 0% (inactive)
CC(CCc1ccco1)NC(=O)Cn1ncc2c1-c1ccccc1OC2 (stereo not given) | 5% (inactive)
CCOC(=O)c1c(C)oc2ccc(OCC(=O)N(CC)CC)cc12 | 4% (inactive)
CCCCNC(=O)Nc1ccnn1C1CCCCC1 | 1% (inactive)
Cc1c(O)c(CN2CCCCC2)cc2c3c(c(=O)oc12)CCC3 | 2% (inactive)
COc1ccc(Cc2nnc3n2N=C(c2cc4ccccc4o2)CS3)cc1OC | 0% (inactive)
CC1Cc2ccccc2N1C(=O)Cc1cccs1 (stereo not given) | 3% (inactive)
CC(=O)c1cccc(NS(=O)(=O)c2ccc3c(c2)oc(=O)n3C)c1 | 0% (inactive)
CC1(C)CC(=O)C(C=NC(CCC(N)=O)C(=O)O)=C(O)C1 (stereo not given) | 3% (inactive)
C1=Nc2c(NCc3ccccc3)ncnc2Oc2ccccc21 | 0% (inactive)
Cc1ccc(-c2noc(CCC(=O)N3CCN(c4cccc(C(F)(F)F)c4)CC3)n2)cc1 | 0% (inactive)
Cc1n[nH]c(C)c1S(=O)(=O)Nc1ccc2c(c1)OCCO2 | 0% (inactive)

Compound | inhibition
COc1ccc(NC(=O)COc2ccccc2)c(OC)c1 | 0% (inactive)
Cn1ccnc1C(O)c1ccco1 (stereo not given) | 3% (inactive)
O=C1CCC(=O)N1OCCCOc1ccc(Br)cc1Cl | 0% (inactive)
COC(=O)Nc1nnc(CCc2ccccc2)s1 | 2% (inactive)
CCOc1ncccc1C(=O)Nc1ccc2c(C)cc(=O)oc2c1 | 7% (inactive)
COc1ccc2nc3oc(C(=O)N4CCCCC4)cc3cc2c1 | 12% (inactive)
COc1cc2c(OC)cccc2cc1C(=O)O | 0% (inactive)
COc1cccc(C(=O)Nc2ccc(N(C)C)cc2)c1OC | 8% (inactive)
O=C(O)COc1ccc(Oc2ccccc2)cc1 | 3% (inactive)
CC(C(=O)N1CCOCC1)N1c2cccc3cccc(c23)S1(=O)=O (stereo not given) | 8% (inactive)
COc1ccccc1N1CCN(C(=O)c2cc(C3CC3)on2)CC1 | 3% (inactive)
CCOC(=O)CCC(=O)Nc1ccc(S(=O)(=O)N2CCCC2)cc1 | 0% (inactive)
CCC(c1nnc(SCC(=O)NCC2CCCO2)n1Cc1ccccc1)N(C)C (stereo not given) | 0% (inactive)
CCCCN1CN(S(=O)(=O)c2cccs2)c2nc3ccccc3nc21 | 0% (inactive)
CCN(CC)S(=O)(=O)c1ccc(Br)c(OC)c1 | 0% (inactive)
Nc1nnc(-c2cccc(Cl)c2Cl)c(N)n1 | 2% (inactive)
COc1ccc(Cl)cc1Nc1nc(NCCO)nc(N2CCCC2)n1 | 9% (inactive)
COc1ccc2nc(C)cc(N3CCOCC3)c2c1 | 0% (inactive)
COc1ccc(OC)c(S(=O)(=O)NCCC2=CCCCC2)c1 | 6% (inactive)
C=CCOC(=O)C(C#N)c1nc2ccccc2nc1N1CCN(Cc2ccccc2)CC1 (stereo not given) | 2% (inactive)
